Measurements: ChEMBL document CHEMBL3988442, “University of Dundee, Small-Polar-MMV Screening Library” (2021)
Hit rate of the full screen: of about 38,000 compounds, about 1,200 (3.2%) showed an effect of 50% or more. The median lay at about -58%. This is one part of a sample in which strong results are shown more often than they occur.

System: Plasmodium falciparum
Test: Calibr Malaria Delayed Death Assay SOP
Assay type: functional, organism-based
Parameters: scale not given: in the data most compounds retested in dose-response had high values
Conditions: concentration 4.99e-06 (unit not given; other assays of the set use mol/L)

Point of comparison: `CN1CCC2(CC1)CN(C(=O)c1cccnc1)c1ccc(Cl)cc12`, “Percent Effect” value 55.37%. Against it:
- CCOC(=O)[C@H]1[C@@H](O)C(=O)N(C)C12CCN(C(=O)CC(C)(C)C)CC2 — lower, -173.1%
- Cc1nn2cccnc2c1C(=O)N1CCCC(n2cccn2)C1 (stereo not given) — lower, -26.13%
- Cc1ccccc1CN1CC[C@H]2C[C@H](C(=O)N(C)C)O[C@H]2C1.O=C(O)C(F)(F)F — lower, -65.63%
- COc1ccc2nnc(CCC(=O)Nc3nc4c(s3)CCCCC4)n2n1 — lower, -7.858%
- CC(C)[C@]1(O)CN(C(=O)C2(Cn3cccn3)CC2)C[C@H]1C — lower, -13.49%
- COC[C@@]12CCO[C@@H]1CCN(C(=O)CCc1ccccc1Cl)C2 — lower, -39.1%
- O=C(Nc1ccc(-n2cccn2)cc1)N1CCC(O)C1 (stereo not given) — lower, -73.59%
- CC(=O)c1ccc(-n2c(C)cn(CCS(C)(=O)=O)c2=O)cc1 — lower, 3.074%
- CNC(=O)[C@H]1C[C@@H]2CN(C(=O)NCCc3ccccc3)C[C@H]1O2 — lower, -57.69%
- Cc1n[nH]cc1CNC(=O)Nc1cccc(OCC(F)(F)F)c1 — lower, -36.62%
- Cc1n[nH]cc1CNCc1cccc(OCC(F)(F)F)c1.Cl — higher, 56.25%
- Cc1n[nH]cc1CNCc1ccnc(OCC(F)(F)F)c1.Cl — lower, -70.94%
- O=C1CCNc2ccccc2CN1Cc1ccco1 — lower, -58.24%
- Cc1cnn(C2CCCN(C(=O)c3ccc(-n4ccnc4)cc3)C2)c1 (stereo not given) — lower, -131.1%
- c1ncn(CC2CCCN(Cc3noc(C4CC4)n3)C2)n1 (stereo not given) — lower, -140.8%
- CCc1nc(Nc2cccc(C(=O)NC)c2)c2c(n1)c(C)nn2CC — lower, -106.8%
- COc1ccnc(NC(Cc2ccccc2)C(N)=O)n1 (stereo not given) — lower, -102.6%
- Cc1ccccc1C1(C(=O)NCCN2CCCC2)CCOCC1 — lower, -7.598%
- COc1ccccc1C1(C(=O)NCCN2CCOCC2)CCOCC1 — lower, -173.3%
- Cc1ccc(CNCC2Cn3nncc3CO2)s1 (stereo not given) — lower, -76.38%
- CN(Cc1cncnc1)[C@H]1CN(C(=O)c2ccc[nH]2)[C@@H]2CCCO[C@@H]21 — lower, -58.36%
- CC(c1ccc(F)cc1F)N1CCN(CCN2CCCC2=O)CC1 (stereo not given) — lower, -15.63%
- CC(c1ccc(F)cc1F)N1CCN(CCC(=O)O)CC1.Cl (stereo not given) — lower, -12.88%
- CC(c1ccc(F)cc1F)N1CCN(CCC(=O)NC(N)=O)CC1 (stereo not given) — higher, 63.51%
- Fc1ccccc1OCCN1CCCCC1Cn1cncn1 (stereo not given) — lower, -107.8%
- O=C(O)C(F)(F)F.O=C(O)C(F)(F)F.c1nc(CNC2CCOCC2)c2n1CCCN(CC1CC1)C2 — lower, -115.6%
- O[C@H]1[C@H](NCCc2ccccn2)c2ccccc2C12CCNCC2 — lower, -35.06%
- COCCN(C)[C@@H]1c2ccccc2C2(CCNCC2)[C@H]1O — lower, -111.9%
- COc1ccccc1CCN[C@@H]1c2ccccc2C2(CCNCC2)[C@H]1O — higher, 81.73%
- Cc1ccc(CCN[C@@H]2c3ccccc3C3(CCNCC3)[C@H]2O)s1 — higher, 87.27%
- O[C@H]1[C@H](NCCSc2ccccn2)c2ccccc2C12CCNCC2 — lower, 23.57%
- O[C@H]1[C@H](NCCc2cnccn2)c2ccccc2C12CCNCC2 — lower, -10.61%
- Cc1ccc(-n2ncc3c2CCCC3N)cc1C (stereo not given) — lower, 5.746%
- COCCN(Cc1cccnc1)S(=O)(=O)c1ccc(F)cc1C — lower, -88.98%
- Cc1cccc(C2CCCN2S(=O)(=O)N(C)C)n1 (stereo not given) — lower, -47.51%
- C=C(C)CSc1nnc(CCNC(=O)OC(C)(C)C)o1 — lower, -85.15%
- O=S1(=O)N=C(CSCc2ccccc2)Nc2ccccc21 — lower, -68.12%
- COc1cc(S(=O)(=O)N2CCc3cc(Br)ccc32)cc(C(=O)O)c1OC — lower, -66.42%
- CC(=O)c1cccc(S(=O)(=O)NCCNC(=O)c2snnc2C)c1 — lower, -10.04%
- Cc1csc(CN2CC[C@H]3O[C@H](C(=O)Nc4cccnc4)CC[C@H]32)n1.O=C(O)C(F)(F)F.O=C(O)C(F)(F)F — lower, -21.13%
- CN1CC[C@H]2[C@H](C[C@@H](CN3CCCC3)N2c2nccs2)C1.O=C(O)C(F)(F)F.O=C(O)C(F)(F)F.O=C(O)C(F)(F)F — higher, 72.73%
- CC(=O)N1[C@H](Cn2cncn2)C[C@@H]2CN(Cc3nccs3)CC[C@@H]21 — lower, -179.2%
- CCC(=O)N1CC[C@H]2[C@H](C[C@@H](Cn3cccn3)N2c2nccs2)C1.O=C(O)C(F)(F)F.O=C(O)C(F)(F)F — lower, -17.69%
- CC(=O)N1CC[C@H]2[C@H](C[C@@H](Cn3cncn3)N2c2nccs2)C1.O=C(O)C(F)(F)F — lower, -37.22%
- Cl.Cl.c1csc(N2[C@H](Cn3cncn3)C[C@@H]3CNCC[C@@H]32)n1 — lower, -62.09%
- CC(=O)N1CC[C@H]2[C@H](C[C@@H](CN3CCCC3)N2c2nccs2)C1.O=C(O)C(F)(F)F.O=C(O)C(F)(F)F — lower, -53.97%
- CC(C)N1CC[C@H]2[C@H](C[C@@H](Cn3cccn3)N2c2nccs2)C1.O=C(O)C(F)(F)F.O=C(O)C(F)(F)F.O=C(O)C(F)(F)F — higher, 65%
- O=C(O)C(F)(F)F.O=C(O)C(F)(F)F.O=C(O)C(F)(F)F.c1cnn(C[C@@H]2C[C@@H]3CN(CC4CC4)CC[C@@H]3N2c2nccs2)c1 — higher, 89.5%
- CCC(=O)N1CC[C@H]2[C@H](C[C@@H](CN3CCCC3)N2c2nccs2)C1.O=C(O)C(F)(F)F.O=C(O)C(F)(F)F — lower, -82.37%
- CC(=O)N1[C@H](Cn2cncn2)C[C@@H]2CN(CC3CC3)CC[C@@H]21.O=C(O)C(F)(F)F — lower, -11.44%
- CN1[C@H](CN2CCCC2)C[C@@H]2CN(C(=O)Cc3cccs3)CC[C@@H]21.O=C(O)C(F)(F)F.O=C(O)C(F)(F)F — lower, -31.64%
- CC1CCC(NC(=O)NCC(C)(C)CCS(C)(=O)=O)CC1 (stereo not given) — lower, -129.7%
- CCN(Cc1ccc(S(C)(=O)=O)cc1)Cc1nc(COC)no1 — lower, -129.1%
- O=c1cc(Cn2ccnc2)nc2n1CCCN(Cc1cccs1)C2 — lower, -55.92%
- O=C(NCCCO)c1cc(-c2cc[nH]n2)n2ccccc12.O=C(O)C(F)(F)F — lower, -31.15%
- COc1ccc(C(NCc2cccc(C#N)c2)C(C)C)cc1 (stereo not given) — lower, -12.81%
- COc1ccc(C(NCc2cccc(C#N)c2)C2CC2)cc1 (stereo not given) — lower, 47.49%
- COc1ccc(C(NCc2cccc(O)c2)C2CC2)cc1 (stereo not given) — higher, 83.32%
- CC(C)CCNC(=O)NC(C)c1nncn1C (stereo not given) — lower, -95.25%
- CCN1CCC2(CC1)CN(C(=O)c1cccnc1)c1ccc(Cl)cc12.O=C(O)C(F)(F)F.O=C(O)C(F)(F)F — lower, 9.219%
- CC(=O)N1CCC2(CC1)CN(C(=O)c1cccnc1)c1ccc(F)cc12.O=C(O)C(F)(F)F — lower, -38.16%
- O=C(CN1CCC(c2nnc(C(F)(F)F)o2)CC1)Nc1cccc(Cl)c1 — lower, -52.49%
- CC(C)Nc1ncnc2c1CCN(C(=O)c1ccccc1F)CC2.O=C(O)C(F)(F)F — lower, -96.03%
- O=S(=O)(NC1=NCN(CCc2cccs2)CN1)c1ccc(Br)cc1 — lower, -31.17%
- CCCC(=O)N1CCC(N2CC[C@@](O)(CCOC)[C@H](C)C2)CC1 — lower, -32.76%
- CCCS(=O)(=O)N1CCC2(CC1)CC(Nc1ncccn1)CO2 (stereo not given) — lower, -70.84%
- CC(C)N(C)Cc1cnc2n1CCN(C(=O)Cc1ccccn1)C2.O=C(O)C(F)(F)F.O=C(O)C(F)(F)F — lower, -6.542%
- O=C(NC1CC1)N1CCn2c(Cn3cccn3)cnc2C1.O=C(O)C(F)(F)F — lower, -67.84%
- O=C(c1cccs1)N1CCc2ncc(Cn3cncn3)n2CC1 — lower, -172.5%
- CC(C)N(C)Cc1cnc2n1CCN(CCc1ccccc1)C2.O=C(O)C(F)(F)F.O=C(O)C(F)(F)F — lower, 0.4179%
- CC(C)N(C)Cc1cnc2n1CCN(C(=O)c1cccs1)C2 — higher, 60.68%
- Cc1noc(C2CCC3(CCN(C(=O)c4ccnnc4)CC3)O2)n1 (stereo not given) — lower, -55.26%
- Cc1cccc(NC(=O)[C@@H]2CCCN2Cc2nc(C)c(C)o2)n1 — lower, -28.43%
- CCOc1ccc(C(C)Nc2ncnc3c2CCNC3)cc1OCC (stereo not given) — lower, 46.78%
- CC(Nc1ncnc2c1CCNC2)c1ccc2c(c1)CCCC2 (stereo not given) — higher, 70.15%
- CC(C)Nc1ncnc2c1CCNCC2 — lower, -47.68%
- Cc1ccc(C)c(-n2ncc(C(=O)NCC3COC(C)(C)O3)c2N)c1 (stereo not given) — lower, -97.45%
- COCCN(C)C[C@@H]1CN(C(=O)c2cccc(C#N)c2)C[C@@H]1CO — lower, -70.73%
- COc1cc(Cl)c(NCc2c(C)noc2C)cc1OC — lower, -68.38%
- Cc1cccc(C(=O)Nc2cccc3c2CCCC3)n1 — lower, -261.8%
- CC1CN(c2ncccc2C(=O)Nc2cccc3c2CCCC3)CCN1 (stereo not given) — lower, 10.16%
- O=C(Nc1cccc2c1CCCC2)c1cccnc1N1CCCNCC1 — lower, 53.52%
- Cc1cccc(OC2CCN(C(=O)c3ccc4ncsc4c3)CC2)n1 — lower, -115.6%
- CCNc1ncc2c(n1)CN(c1ccc(Cl)cc1)C2=O — lower, -180.2%
- CCCC(=O)N1CCC2(CC1)CC(NC(C)=O)c1ccccc1O2 (stereo not given) — lower, -58.82%
- CCOC1COC2(CCN(Cc3cccc(C)n3)CC2)C1.O=C(O)C(F)(F)F (stereo not given) — lower, -37.49%
- CCN1CCC2(CC1)CC(NCc1cccc(C)n1)c1ccccc1O2.O=C(O)C(F)(F)F.O=C(O)C(F)(F)F.O=C(O)C(F)(F)F (stereo not given) — higher, 91.27%
- Cc1cccc(COC2COC3(CCN(Cc4ccoc4)CC3)C2)n1 (stereo not given) — lower, -18.84%
- Cc1cccc(COC2COC3(CCN(S(C)(=O)=O)CC3)C2)n1.O=C(O)C(F)(F)F (stereo not given) — lower, -59.75%
